# Test results as given in the supplement of paper PMC11006884.
# About 6,500 targets were measured; listed, in parts, are those with a hit and a random draw of the rest. About 2% of all pairs of compound and target were hits. Unmarked numbers belong to inactive results.
# Compound: COC(=O)C#Cc1ccccc1 [methyl 3-phenylpropiolate]
# Assay: log2 ratio of iodoacetamide-alkyne labeling of the cysteine site, DMSO over compound (competition); higher = stronger covalent engagement of the cysteine by the compound, active = 1 or more
# Conditions: 500 µM; treatment time 1 h; system: HEK293T cell lysate
# How it was run: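 Reporter intensities give each cysteine's log2 competition ratio as the mean of control channels over the mean of compound channels. The samples were HEK293T lysate (2 mg/mL) given vehicle or electrophile (500 µM, 1 h, ambient temperature), then iodoacetamide alkyne (1 h), followed by click coupling to sCIP-TMT reagents, pooling, trypsin digestion overnight at 37 °C, streptavidin enrichment, acid elution, Orbitrap Eclipse LC-MS/MS with FAIMS and FragPipe quantification. Duplicate channels and three replicates were run, and cysteines quantified in only one replicate were discarded.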
# UniProt Q9Y6X4, sequence (Q9Y6X4 whole entry, looked up): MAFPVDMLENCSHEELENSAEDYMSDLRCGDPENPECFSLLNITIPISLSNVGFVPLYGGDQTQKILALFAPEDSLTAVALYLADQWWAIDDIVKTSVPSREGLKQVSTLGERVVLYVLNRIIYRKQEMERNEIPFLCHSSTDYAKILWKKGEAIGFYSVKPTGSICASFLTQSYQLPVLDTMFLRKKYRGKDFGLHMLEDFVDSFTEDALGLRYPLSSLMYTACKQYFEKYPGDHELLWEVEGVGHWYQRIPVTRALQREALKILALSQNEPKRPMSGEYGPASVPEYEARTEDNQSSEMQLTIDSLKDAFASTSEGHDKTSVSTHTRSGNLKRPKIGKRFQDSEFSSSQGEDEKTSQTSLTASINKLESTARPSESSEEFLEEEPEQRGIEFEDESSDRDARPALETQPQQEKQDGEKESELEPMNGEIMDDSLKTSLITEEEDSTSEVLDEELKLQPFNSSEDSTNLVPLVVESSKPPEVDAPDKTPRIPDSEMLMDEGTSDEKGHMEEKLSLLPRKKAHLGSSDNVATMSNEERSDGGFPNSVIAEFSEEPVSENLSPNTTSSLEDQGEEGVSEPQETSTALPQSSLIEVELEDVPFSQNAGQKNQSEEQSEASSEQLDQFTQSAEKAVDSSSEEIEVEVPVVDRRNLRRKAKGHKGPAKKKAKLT
# UniProt Q9C0B0, sequence (Q9C0B0 whole entry): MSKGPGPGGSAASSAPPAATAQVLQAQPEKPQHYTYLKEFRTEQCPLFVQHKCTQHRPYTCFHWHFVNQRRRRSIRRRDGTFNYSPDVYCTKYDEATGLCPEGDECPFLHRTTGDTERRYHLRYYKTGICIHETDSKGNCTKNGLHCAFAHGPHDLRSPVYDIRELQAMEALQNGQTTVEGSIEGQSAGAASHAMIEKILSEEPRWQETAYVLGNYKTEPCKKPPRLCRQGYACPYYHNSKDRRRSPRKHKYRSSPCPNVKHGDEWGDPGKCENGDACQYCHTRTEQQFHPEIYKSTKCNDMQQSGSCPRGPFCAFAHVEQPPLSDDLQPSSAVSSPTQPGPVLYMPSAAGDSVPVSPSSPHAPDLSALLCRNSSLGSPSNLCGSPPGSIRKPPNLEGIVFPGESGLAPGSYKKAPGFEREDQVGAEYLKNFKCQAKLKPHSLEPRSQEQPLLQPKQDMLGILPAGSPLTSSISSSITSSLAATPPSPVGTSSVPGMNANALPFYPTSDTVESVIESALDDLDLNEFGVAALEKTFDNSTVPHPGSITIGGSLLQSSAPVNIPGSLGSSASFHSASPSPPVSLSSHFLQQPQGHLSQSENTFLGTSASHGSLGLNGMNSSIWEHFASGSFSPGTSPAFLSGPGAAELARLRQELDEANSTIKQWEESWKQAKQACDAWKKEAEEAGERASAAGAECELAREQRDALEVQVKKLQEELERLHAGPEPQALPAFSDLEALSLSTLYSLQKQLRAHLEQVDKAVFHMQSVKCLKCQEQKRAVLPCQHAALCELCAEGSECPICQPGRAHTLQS
# UniProt Q9C0D3, sequence (Q9C0D3 whole entry): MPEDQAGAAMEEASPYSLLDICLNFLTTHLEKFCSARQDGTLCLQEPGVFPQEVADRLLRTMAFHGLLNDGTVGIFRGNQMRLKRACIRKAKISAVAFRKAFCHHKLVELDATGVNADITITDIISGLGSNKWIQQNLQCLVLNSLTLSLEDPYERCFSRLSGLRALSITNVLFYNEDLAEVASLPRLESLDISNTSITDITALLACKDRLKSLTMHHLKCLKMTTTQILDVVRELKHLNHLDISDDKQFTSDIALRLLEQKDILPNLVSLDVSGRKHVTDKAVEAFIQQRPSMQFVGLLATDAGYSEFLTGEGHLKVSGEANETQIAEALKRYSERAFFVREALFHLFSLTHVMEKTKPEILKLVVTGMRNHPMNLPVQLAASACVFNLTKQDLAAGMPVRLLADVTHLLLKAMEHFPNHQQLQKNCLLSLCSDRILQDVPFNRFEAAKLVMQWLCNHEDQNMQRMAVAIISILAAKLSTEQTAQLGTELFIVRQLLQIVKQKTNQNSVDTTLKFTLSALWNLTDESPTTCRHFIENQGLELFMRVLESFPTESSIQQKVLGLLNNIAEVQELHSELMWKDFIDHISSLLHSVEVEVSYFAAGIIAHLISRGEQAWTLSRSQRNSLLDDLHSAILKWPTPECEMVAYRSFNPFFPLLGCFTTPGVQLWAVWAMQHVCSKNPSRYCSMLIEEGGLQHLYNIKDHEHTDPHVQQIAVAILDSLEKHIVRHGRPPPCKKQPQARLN
# UniProt Q9UM54, sequence (Q9UM54 whole entry, looked up): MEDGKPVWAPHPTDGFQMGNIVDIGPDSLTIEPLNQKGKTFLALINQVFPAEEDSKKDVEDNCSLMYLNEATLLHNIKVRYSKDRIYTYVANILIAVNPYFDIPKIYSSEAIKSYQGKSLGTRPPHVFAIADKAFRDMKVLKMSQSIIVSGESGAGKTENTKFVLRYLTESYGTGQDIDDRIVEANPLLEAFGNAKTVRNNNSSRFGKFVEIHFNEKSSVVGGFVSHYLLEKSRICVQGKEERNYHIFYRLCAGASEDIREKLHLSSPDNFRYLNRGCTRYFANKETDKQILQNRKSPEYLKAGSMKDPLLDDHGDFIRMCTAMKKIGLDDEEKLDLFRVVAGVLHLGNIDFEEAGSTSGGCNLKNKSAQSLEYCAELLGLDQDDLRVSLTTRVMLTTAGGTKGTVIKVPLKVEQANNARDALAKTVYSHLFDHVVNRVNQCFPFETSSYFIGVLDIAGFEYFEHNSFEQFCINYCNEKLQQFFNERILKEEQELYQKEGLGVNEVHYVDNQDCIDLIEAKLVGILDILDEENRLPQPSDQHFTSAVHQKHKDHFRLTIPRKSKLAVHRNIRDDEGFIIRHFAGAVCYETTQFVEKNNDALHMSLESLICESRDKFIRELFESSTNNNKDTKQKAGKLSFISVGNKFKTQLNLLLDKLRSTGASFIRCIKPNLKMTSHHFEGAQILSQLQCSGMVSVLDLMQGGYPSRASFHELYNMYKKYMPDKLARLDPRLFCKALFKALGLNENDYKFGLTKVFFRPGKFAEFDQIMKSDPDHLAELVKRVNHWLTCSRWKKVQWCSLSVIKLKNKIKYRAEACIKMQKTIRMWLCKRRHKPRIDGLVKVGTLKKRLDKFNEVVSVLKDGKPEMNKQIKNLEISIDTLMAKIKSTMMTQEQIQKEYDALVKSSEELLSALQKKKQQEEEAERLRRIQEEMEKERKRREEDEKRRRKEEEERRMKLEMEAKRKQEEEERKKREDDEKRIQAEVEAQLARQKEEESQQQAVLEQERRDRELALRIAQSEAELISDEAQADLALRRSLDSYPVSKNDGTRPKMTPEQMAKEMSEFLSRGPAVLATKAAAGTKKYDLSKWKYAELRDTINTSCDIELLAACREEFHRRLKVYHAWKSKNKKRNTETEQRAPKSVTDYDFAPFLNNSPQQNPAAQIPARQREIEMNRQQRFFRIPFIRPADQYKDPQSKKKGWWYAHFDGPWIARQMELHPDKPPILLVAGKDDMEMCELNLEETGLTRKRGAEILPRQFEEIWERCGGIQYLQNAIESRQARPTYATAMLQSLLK
# UniProt Q9C0E2, sequence (Q9C0E2 whole entry, looked up): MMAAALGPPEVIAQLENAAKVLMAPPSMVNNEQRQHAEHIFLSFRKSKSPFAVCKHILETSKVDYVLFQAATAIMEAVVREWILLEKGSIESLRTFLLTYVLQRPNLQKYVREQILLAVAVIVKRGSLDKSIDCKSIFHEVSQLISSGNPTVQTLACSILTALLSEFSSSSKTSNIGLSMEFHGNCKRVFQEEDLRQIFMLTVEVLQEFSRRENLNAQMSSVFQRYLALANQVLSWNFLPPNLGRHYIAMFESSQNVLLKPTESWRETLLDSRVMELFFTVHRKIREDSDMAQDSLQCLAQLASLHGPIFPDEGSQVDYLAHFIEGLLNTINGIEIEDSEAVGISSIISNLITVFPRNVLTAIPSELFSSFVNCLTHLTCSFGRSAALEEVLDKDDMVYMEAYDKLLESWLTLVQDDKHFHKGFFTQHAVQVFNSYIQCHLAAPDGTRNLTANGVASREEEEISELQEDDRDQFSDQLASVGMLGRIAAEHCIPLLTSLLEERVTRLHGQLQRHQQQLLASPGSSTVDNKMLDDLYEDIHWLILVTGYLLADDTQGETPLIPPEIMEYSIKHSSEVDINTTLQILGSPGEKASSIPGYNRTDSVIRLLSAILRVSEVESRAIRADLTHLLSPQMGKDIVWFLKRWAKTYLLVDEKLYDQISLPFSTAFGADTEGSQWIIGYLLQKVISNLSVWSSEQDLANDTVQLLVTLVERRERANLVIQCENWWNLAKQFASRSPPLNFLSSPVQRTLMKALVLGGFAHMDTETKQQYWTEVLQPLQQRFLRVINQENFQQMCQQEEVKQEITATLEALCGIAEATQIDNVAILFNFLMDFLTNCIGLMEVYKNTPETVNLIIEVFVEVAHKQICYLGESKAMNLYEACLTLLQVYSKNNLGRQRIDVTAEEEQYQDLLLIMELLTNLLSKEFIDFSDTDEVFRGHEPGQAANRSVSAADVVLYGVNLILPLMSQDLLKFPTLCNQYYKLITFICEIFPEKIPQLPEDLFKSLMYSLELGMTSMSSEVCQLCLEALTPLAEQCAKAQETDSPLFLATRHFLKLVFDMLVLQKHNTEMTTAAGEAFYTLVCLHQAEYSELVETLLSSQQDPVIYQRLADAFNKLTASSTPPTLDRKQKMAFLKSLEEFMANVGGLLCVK
row,Target,log2 ratio of iodoacetamide-alkyne labeling
1,CD2AP C540 (UniProt Q9Y5K6),0.456
2,DLGAP4 C736 (UniProt Q9Y2H0),0.69
3,UniProt Q9C0E8_C149,0.125
4,MRPS7 C152 (UniProt Q9Y2R9),-0.102
5,MYO6 C1236 (UniProt Q9UM54),0.0604
6,ZYG11B C643 (UniProt Q9C0D3),0.222
7,UNK C383 (UniProt Q9C0B0),0.721
8,ANKFY1 C675 (UniProt Q9P2R3),0.216
9,EIF2B3 C64 (UniProt Q9NR50),0.548
10,UBE2O C406 (UniProt Q9C0C9),1.46 (active)
11,UniProt Q9BYG3_C237,0.515
12,DAXX C338 (UniProt Q9UER7),0.306
13,PPAN C432 (UniProt Q9NQ55),0.73
14,XPO4 C1149 (UniProt Q9C0E2),0.048
15,DDX52 C536 (UniProt Q9Y2R4),0.566
16,UniProt Q9NPA3_C62,0.293
17,SMARCAD1 C772 (UniProt Q9H4L7),1 (active)
18,FAM169A C138 (UniProt Q9Y6X4),0.201
